From PubChem BioAssay (Tox21)
Inconclusive results are not listed. Active and inactive are the calls of the source. Unless noted, calls follow the shape of the dose curve; as a rule, active = well fitted curve in the direction sought with a large enough effect in the repeat runs; inconclusive = weak or mixed curves; inactive = no such curve, though single readings can be large; an effect the other way counts as inactive or inconclusive.

Columns and labels:
[1] = qHTS assay to identify small molecule antagonists of the peroxisome proliferator-activated receptor gamma (PPARg) signaling pathway - cell viability counter screen (AID 743194); conditions: Potency: co-treated with 50 nM rosiglitazone; also: nearly all actives have a fitted effect of over 55% in size
Outline: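 Viability was measured as CellTiter-Glo luminescence in GeneBLAzer PPARg UAS-bla HEK293H cells. These cells had been exposed 17 h at 37 C to compounds together with rosiglitazone at 50 nM final, with the beta-lactamase readout taken in the same wells.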

[2] = qHTS assay for small molecule agonists of the antioxidant response element (ARE) signaling pathway (AID 743202; active = well fitted activation curve with a large enough effect in the signal ratio in the repeat runs, not every such curve was filed as active; the % refers to the signal ratio; also: potency is read from the fitted curve at half-maximal effect)
Outline: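 Quantitative high-throughput format in HepG2 cells bearing an integrated ARE-beta-lactamase reporter. Compound exposure lasted 16 h at 37 C, and fluorescence was read 2 h after adding LiveBLAzer B/G substrate at room temperature.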

[3] = qHTS assay for small molecule agonists of the antioxidant response element (ARE) signaling pathway - cell viability counter screen (AID 743203; calls by dose curve; also: nearly all actives have a fitted effect of over 55% in size)
Outline: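 Seeded at 2,000 cells/well, ARE-bla HepG2 cells were incubated 5 hrs before compound addition. After 16 hrs of treatment at 37C with 5% CO2, CellTiter-Glo reagent was added and luminescence read 30 min later.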

[4] = qHTS assay for small molecule activators of the heat shock response signaling pathway - cell viability counter screen (AID 743209); also: nearly all actives have a fitted effect of over 50% in size
Outline: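 First, HSE-bla HeLa cells were seeded at 1500 cells/well and kept overnight at 37 C. Next, compounds were pinned in and incubated 5 h. After the FRET substrate step, CellTiter-Glo was added and luminescence read 30 min later.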

[5] = tested on: thyroid hormone receptor (rat, GH3 cells); test: qHTS assay to identify small molecule agonists of the thyroid receptor (TR) signaling pathway (AID 743066; calls by dose curve)
[6] = biological target: Estrogen receptor (Homo sapiens) (UniProt P03372); test: qHTS assay to identify small molecule agonists of the estrogen receptor alpha (ER-alpha) signaling pathway (AID 743075; calls by dose curve;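 also: HEK293 GripTite cells with ER-alpha and UAS-driven beta-lactamase reporter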)
[7] = qHTS assay to identify small molecule antagonists of the estrogen receptor alpha (ER-alpha) signaling pathway using the BG1 cell line (AID 743080; calls by dose curve;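 also: BG1 cells stimulated with 17beta-estradiol alongside compound; nearly all actives have a fitted effect of over 25% in size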; also: potency is read from the fitted curve at half-maximal effect)
Outline: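 BG1Luc4E2, endogenous ER-alpha, 4xERE-luc; 5 d charcoal-stripped FBS, phenol red free; 24 h plating; cpd + 17beta-estradiol 21.5 h, 37 C/5% CO2; CellTiter-Fluor viability 30 min, then ONE-Glo luciferase 30 min RT.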

[8] = qHTS assay to identify small molecule antagonists of the estrogen receptor alpha (ER-alpha) signaling pathway using the BG1 cell line - cell viability counter screen (AID 743081);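 also: compound given together with 17beta-estradiol as the ER stimulus; nearly all actives have a fitted effect of over 45% in size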
Aromatase (Homo sapiens) = Aromatase (Homo sapiens) (UniProt P11511); test: qHTS assay to identify aromatase inhibitors (AID 743083); also: nearly all actives have a fitted effect of over 55% in size
[9] = qHTS assay to identify aromatase inhibitors - cell viability counter screen (AID 743084);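 also: cells stimulated with testosterone during compound exposure; nearly all actives have a fitted effect of over 55% in size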
[10] = qHTS assay to identify small molecule that activate the aryl hydrocarbon receptor (AhR) signaling pathway - cell viability counter screen (AID 743086);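 also: HepG2 liver cells carrying the AhR DRE luciferase reporter; nearly all actives have a fitted effect of over 45% in size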
Outline: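 Cytotoxicity counter screen: CellTiter-Fluor signal (30 min, 37 C) in 4000 HepG2 cells/well carrying the DRE-luciferase reporter, following 24 h compound exposure at 37 C.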

[11] = biological target: Peroxisome proliferator-activated receptor gamma (Homo sapiens) (UniProt P37231); test: qHTS assay to identify small molecule antagonists of the peroxisome proliferator-activated receptor gamma (PPARg) signaling pathway (AID 743191; calls by dose curve; also: nearly all actives have a fitted effect of over 30% in size)
Outline: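 Beta-lactamase reporter under UAS control in HEK293H PPARg-bla cells; compound treatment 17 h at 37C. Read-out: fluorescence intensity after 1 h room-temperature incubation with LiveBLAzer B/G FRET substrate.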

[12] = qHTS assay for small molecule activators of the heat shock response signaling pathway (AID 743210; active = well fitted activation curve with a large enough effect in the signal ratio in the repeat runs, with a control signal flat, not every such curve was filed as active; the % refers to the signal ratio;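 also: HeLa cells with beta-lactamase reporter driven by heat shock elements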)
Outline: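 HeLa HSE-bla cells, overnight plating; cpd in DMSO 5 h, 37 C; LiveBLAzer B/G FRET substrate 2.5 h RT; fluorescence intensity read.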

[13] = qHTS assay to identify small molecule antagonists of the estrogen receptor alpha (ER-alpha) signaling pathway - cell viability counter screen (AID 743074; calls by dose curve;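 also: HEK293 cells carrying ER-alpha-UAS-bla reporter stimulated with 17beta-estradiol; nearly all actives have a fitted effect of over 45% in size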)
[14] = biological target: Aryl hydrocarbon receptor (Homo sapiens) (UniProt P35869); test: qHTS assay to identify small molecule that activate the aryl hydrocarbon receptor (AhR) signaling pathway (AID 743085); also: nearly all actives have a fitted effect of over 15% in size; also: potency is read from the fitted curve at half-maximal effect;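 as to activation: HG2L7.5c1 human HepG2 liver cells with stably integrated DRE-driven firefly reporter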
Outline: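 Luminescence read-out: ONE-Glo reagent, 30 min at room temperature, in HG2L7.5c1 HepG2 reporter cells treated 24 h at 37C. Viability was measured beforehand by CellTiter-Fluor fluorescence after 30 min at 37C.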

[15] = biological target: Estrogen receptor (Homo sapiens) (UniProt P03372); test: qHTS assay to identify small molecule antagonists of the estrogen receptor alpha (ER-alpha) signaling pathway (AID 743069; active = well fitted curve in the direction sought with a large enough effect in the signal ratio in the repeat runs, not every such curve was filed as active; the % refers to the signal ratio)
Outline: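 ER-alpha-UAS-bla GripTite HEK293 line; 2% charcoal-stripped FBS overnight; plated, 4 hr 37C/5% CO2; cpd in DMSO + 17beta-estradiol, 18 hr 37C; LiveBLAzer B/G FRET substrate 2 hr RT; fluorescence intensity.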

[16] = biological target: Estrogen receptor (Homo sapiens) (UniProt P03372); test: qHTS assay to identify small molecule agonists of the estrogen receptor alpha (ER-alpha) signaling pathway using the BG1 cell line (AID 743079); conditions: BG1Luc4E2 cells, ERE-luciferase agonist, 22 h; also: nearly all actives have a fitted effect of over 20% in size
[17] = qHTS assay to identify small molecule antagonists of the thyroid receptor (TR) signaling pathway (AID 743065); also: nearly all actives have a fitted effect of over 55% in size; also: potency is read from the fitted curve at half-maximal effect
Outline: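 Antagonism measured as loss of luciferase signal in GH3 cells stably carrying a TRE-luciferase reporter, co-treated with compound and T3 (1 nM final) for 23.5 h at 37 C. Viability was read in the same well by CellTiter-Fluor.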

[18] = biological target: Peroxisome proliferator-activated receptor gamma (Homo sapiens) (UniProt P37231); test: qHTS assay to identify small molecule agonists of the peroxisome proliferator-activated receptor gamma (PPARg) signaling pathway (AID 743094; active = well fitted activation curve with a large enough effect in the signal ratio in the repeat runs, not every such curve was filed as active; the % refers to the signal ratio)
Outline: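 Quantitative HTS agonist mode: stable HEK293H line with UAS-beta-lactamase reporter under PPARg control, 17 h compound exposure at 37C, fluorescence after 1 h FRET substrate loading at room temperature.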
% is scaled to controls: 0 for no effect and ±100 for the full control effect.

Estrogen receptor (Homo sapiens), sequence (P03372 whole entry, looked up): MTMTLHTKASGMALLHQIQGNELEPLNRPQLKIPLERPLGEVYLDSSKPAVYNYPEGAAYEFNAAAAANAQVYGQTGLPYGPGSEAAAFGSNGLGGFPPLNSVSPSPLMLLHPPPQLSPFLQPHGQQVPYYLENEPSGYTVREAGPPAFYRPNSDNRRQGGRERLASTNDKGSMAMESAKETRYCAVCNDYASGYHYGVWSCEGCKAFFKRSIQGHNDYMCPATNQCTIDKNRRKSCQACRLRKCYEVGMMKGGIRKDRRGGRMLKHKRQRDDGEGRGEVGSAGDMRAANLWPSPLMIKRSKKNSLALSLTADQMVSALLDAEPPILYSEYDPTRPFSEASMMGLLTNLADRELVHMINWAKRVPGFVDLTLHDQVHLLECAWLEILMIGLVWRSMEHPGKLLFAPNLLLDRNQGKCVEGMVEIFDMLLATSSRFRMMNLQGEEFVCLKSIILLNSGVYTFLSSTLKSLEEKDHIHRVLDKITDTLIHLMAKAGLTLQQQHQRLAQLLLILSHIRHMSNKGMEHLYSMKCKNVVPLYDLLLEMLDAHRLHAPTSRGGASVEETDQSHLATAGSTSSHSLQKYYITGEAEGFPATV
Aryl hydrocarbon receptor (Homo sapiens), sequence (P35869 whole entry, looked up): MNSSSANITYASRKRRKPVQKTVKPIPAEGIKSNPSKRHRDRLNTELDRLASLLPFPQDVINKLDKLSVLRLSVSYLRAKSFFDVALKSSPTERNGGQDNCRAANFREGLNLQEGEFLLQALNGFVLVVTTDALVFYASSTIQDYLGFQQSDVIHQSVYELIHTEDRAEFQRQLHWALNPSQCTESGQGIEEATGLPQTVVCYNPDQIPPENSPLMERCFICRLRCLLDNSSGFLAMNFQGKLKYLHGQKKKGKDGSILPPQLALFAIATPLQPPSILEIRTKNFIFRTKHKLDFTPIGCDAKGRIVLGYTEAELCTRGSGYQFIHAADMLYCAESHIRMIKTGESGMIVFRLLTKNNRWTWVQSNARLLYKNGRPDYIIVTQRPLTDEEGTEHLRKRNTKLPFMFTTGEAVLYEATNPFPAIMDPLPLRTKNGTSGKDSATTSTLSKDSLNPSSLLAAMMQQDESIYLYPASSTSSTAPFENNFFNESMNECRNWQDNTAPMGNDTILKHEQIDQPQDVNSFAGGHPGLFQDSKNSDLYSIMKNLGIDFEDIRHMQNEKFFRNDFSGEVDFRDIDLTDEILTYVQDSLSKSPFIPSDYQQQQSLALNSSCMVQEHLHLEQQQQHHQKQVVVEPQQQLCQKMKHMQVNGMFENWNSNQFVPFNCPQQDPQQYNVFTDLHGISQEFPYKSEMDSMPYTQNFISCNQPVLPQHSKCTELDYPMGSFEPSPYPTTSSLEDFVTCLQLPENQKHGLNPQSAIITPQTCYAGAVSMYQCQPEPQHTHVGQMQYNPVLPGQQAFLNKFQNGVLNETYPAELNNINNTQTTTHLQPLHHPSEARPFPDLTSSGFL
Peroxisome proliferator-activated receptor gamma (Homo sapiens), sequence (P37231 whole entry, looked up): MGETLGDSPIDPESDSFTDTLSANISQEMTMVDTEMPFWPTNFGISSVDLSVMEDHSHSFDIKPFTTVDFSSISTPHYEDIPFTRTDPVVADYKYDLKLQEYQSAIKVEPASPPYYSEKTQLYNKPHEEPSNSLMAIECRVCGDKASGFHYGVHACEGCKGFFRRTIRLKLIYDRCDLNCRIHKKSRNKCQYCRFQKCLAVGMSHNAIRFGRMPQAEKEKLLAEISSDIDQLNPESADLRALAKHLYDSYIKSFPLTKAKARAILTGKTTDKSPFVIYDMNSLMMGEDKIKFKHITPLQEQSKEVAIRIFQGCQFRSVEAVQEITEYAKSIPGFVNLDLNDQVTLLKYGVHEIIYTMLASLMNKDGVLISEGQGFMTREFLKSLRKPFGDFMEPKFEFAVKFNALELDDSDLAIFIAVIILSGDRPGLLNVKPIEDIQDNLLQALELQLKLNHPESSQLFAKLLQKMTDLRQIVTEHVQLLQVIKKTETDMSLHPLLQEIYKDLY
Aromatase (Homo sapiens), sequence (P11511 whole entry, looked up): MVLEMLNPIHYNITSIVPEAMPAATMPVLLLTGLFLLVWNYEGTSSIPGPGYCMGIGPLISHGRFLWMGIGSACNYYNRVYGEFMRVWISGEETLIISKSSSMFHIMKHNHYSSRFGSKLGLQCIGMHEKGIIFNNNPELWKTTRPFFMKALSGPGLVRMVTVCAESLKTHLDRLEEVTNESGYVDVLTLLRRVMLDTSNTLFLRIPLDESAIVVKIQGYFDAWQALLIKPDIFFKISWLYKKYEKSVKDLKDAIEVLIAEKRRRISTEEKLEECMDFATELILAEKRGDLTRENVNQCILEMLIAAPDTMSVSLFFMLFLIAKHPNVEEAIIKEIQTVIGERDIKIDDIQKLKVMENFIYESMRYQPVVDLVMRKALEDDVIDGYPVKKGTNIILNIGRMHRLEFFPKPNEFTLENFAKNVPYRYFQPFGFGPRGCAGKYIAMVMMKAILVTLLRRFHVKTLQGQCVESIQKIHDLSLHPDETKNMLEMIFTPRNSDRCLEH

CCOC(=O)C1(c2ccccc2)CCN(CCc2ccc(N)cc2)CC1
inactive: Potency [1] | Potency [2] | Potency [3] | Potency [4]

Cc1ncc2n1-c1ccc(Cl)cc1C(c1ccccc1F)=NC2
active: Potency [7] 11.9 µM
inactive: Potency [5] | Potency [6] | Potency [8] | Potency (Aromatase (Homo sapiens)) | Potency [9] | outcome [10] | Potency [11] | Potency [1] | Potency [3] | outcome [12]

C[C@]1(O)CC[C@H]2[C@@H]3CCC4=CC(=O)CC[C@]4(C)[C@@]3(F)[C@@H](O)C[C@@]21C
inactive: outcome [13] | Potency [8] | Potency (Aromatase (Homo sapiens)) | Potency [9] | Potency [14] | outcome [10] | Potency [11] | Potency [4] | outcome [12]

Nc1ccccc1Cl
inactive: Potency [5] | Potency [15] | outcome [13] | Potency [6] | activation ([16]; at 70.3 µM (top of the series)) -8.6% | Potency [7] | Potency [8] | Potency (Aromatase (Homo sapiens)) | Potency [9] | outcome [10] | Potency [11] | Potency [1] | Potency [2] | Potency [3] | Potency [4] | outcome [12]

NC1=NC(=O)C(c2ccccc2)O1 (configuration not stated)
inactive: Potency [17] | Potency [5] | outcome [13] | Potency [8] | outcome [10] | Potency [1] | Potency [2] | Potency [3] | Potency [4] | outcome [12]

O=C1CN2CCOC2(c2ccccc2Cl)c2cc(Cl)ccc2N1 (configuration not stated)
inactive: Potency [1] | Potency [3] | Potency [4]

O=C(NCO)NCO
inactive: Potency [5] | Potency [15] | outcome [13] | Potency [6] | activation ([16]; at 95 µM (top of the series)) 2.29% | Potency [7] | Potency [8] | Potency (Aromatase (Homo sapiens)) | outcome [10] | outcome [18] | Potency [11] | Potency [2] | Potency [3] | Potency [4] | outcome [12]

COc1cc(C[C@@H](C)N)c(OC)cc1C
active: Potency [17] 65.4 µM
inactive: Potency [15] | outcome [13] | Potency [7] | Potency [8] | Potency (Aromatase (Homo sapiens)) | Potency [9] | outcome [10] | outcome [18] | Potency [11] | Potency [1] | Potency [3] | outcome [12]

ClCCCN1CCN(c2cccc(Cl)c2)CC1
active: Potency [2] 6.68 µM
inactive: Potency [11] | Potency [3] | Potency [4] | outcome [12]

O=C(Oc1ccc(Br)cc1)N1CCN2CCC1CC2
inactive: Potency [5] | Potency [15] | outcome [13] | Potency [6] | activation ([16]; at 70.3 µM (top of the series)) 1.03% | Potency [8] | Potency (Aromatase (Homo sapiens)) | Potency [9] | Potency [14] | outcome [10] | outcome [18] | Potency [11] | Potency [1] | Potency [3]

CCCCC(=O)Cl
inactive: Potency [17] | Potency [5] | outcome [13] | Potency [8] | outcome [10] | Potency [4] | outcome [12]

COC(=O)c1c(C(F)F)nc(C(F)(F)F)c(C2=NCCS2)c1CC(C)C
inactive: Potency [5] | Potency [15] | outcome [13] | Potency [6] | activation ([16]; at 70.3 µM (top of the series)) 0.436% | Potency [7] | Potency [8] | Potency (Aromatase (Homo sapiens)) | Potency [9] | Potency [14] | outcome [10] | outcome [18] | Potency [11] | Potency [1] | Potency [2] | Potency [3] | Potency [4] | outcome [12]

Clc1ccccc1N1CCNCC1
inactive: Potency [11] | Potency [3] | outcome [12]

CC(C)CC(N(C)C)C1(c2ccc(Cl)cc2)CCC1 (configuration not stated)
inactive: Potency [5] | outcome [13] | Potency [8] | Potency (Aromatase (Homo sapiens)) | Potency [9] | Potency [14] | outcome [10] | Potency [1] | Potency [2]

CCOP(=S)(Oc1cnc(C(C)(C)C)nc1)OC(C)C (configuration not stated)
inactive: Potency [5] | outcome [13] | Potency [8] | outcome [10] | outcome [18] | Potency [11] | Potency [3] | Potency [4]
active: Potency [17] 61.1 µM | Potency [14] 54.5 µM
